Assay outcomes deposited in PubChem by SRMLSC.
An excerpt weighted towards active compounds, which were near 6.3% of everything screened.
Autofluor 339: intrinsic fluorescence of library compounds, ex339/em460 – biochemical, MLSMR library, data from DPM-DC assay, artefact control, profiling panel. AID 709. compound autofluorescence, ex339/em460 nm, NADH buffer; active compounds read high; 1 = no-compound wells, NADH background. hit rate 5.5% among 65,000. fluorescence fold increase at 10 µM;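 active = at 10 µM, mean starting fluorescence two-fold or more over control wells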;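 note: signal is the first read of a kinetic run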
PMK inhibit: blocks S. pneumoniae phosphomevalonate kinase; AID 539; hit rate 0.49% among 65,000; purified PMK, PK/LDH-coupled NADH absorbance 340 nm; inhibition, % at 10 µM;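 active = top-ranked compounds by inhibition in the single 10 µM screen, taking a fixed number of the strongest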
MK inhibit: inhibitors of Streptococcus pneumoniae mevalonate kinase | hit rate 0.48% among 65,000 | inhibition, % at 10 µM | purified MK, PK/LDH-coupled NADH absorbance 340 nm;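 active = ranked among the strongest by inhibition in the single 10 µM screen, a fixed top-ranked set picked for dose follow-up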
DPM-DC inhibit: blocks S. pneumoniae diphosphomevalonate decarboxylase. purified DPM-DC, PK/LDH coupled NADH fluorescence. hit rate 0.49% among 65,000. calls only at 10 µM;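 active = the 320 compounds with the highest percent inhibition in the single-dose primary screen, excluding strongly autofluorescent ones, cut at about 32% in these data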;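 note: kinetic rate of NADH fluorescence loss reporting ADP formed by the decarboxylase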
NADH enzymes: blocks coupling enzymes of NAD/NADH assays. coupled PK/LDH NADH assays, four targets. IC50, µM (titrated, usually from 10 µM). hit rate 0.02% among 65,000. AID 774;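 active = single-dose screening hits from any of four coupled enzyme assays that gave an IC50 when retested across doses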;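 note: the DPM-DC format reads NADH fluorescence rather than 340 nm absorbance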
A340 absorber: absorbance at 340 nm; compound absorbance at 340 nm, fold over control; fold change at 10 µM; 65,000 tested, under 10 active;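 active = at 10 µM dose, initial 340 nm absorbance at least 2 fold that of control wells; inactive = change under 2 fold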;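 note: initial absorbance extrapolated from kinetic A340 decline of NADH oxidation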
A number is an active result.

`Cc1cc(NCC2CCCO2)n2c(nc3ccccc32)c1C#N` (configuration not stated) gave Autofluor 339 2.5, PMK inhibit inactive, MK inhibit inactive, NADH enzymes inactive and A340 absorber inactive.
For CC(C)C(OC(=O)CN1C(=O)COc2ccccc21)C(=O)NC1CCCC1 (configuration not stated) the results were Autofluor 339 inactive, PMK inhibit inactive, MK inhibit inactive, DPM-DC inhibit active, NADH enzymes inactive and A340 absorber inactive.
For CCCCN(C)C(=O)CCC(=O)Nc1ccc2nc(N3CCOCC3)cc(C)c2c1 the results were Autofluor 339 4.8, PMK inhibit inactive, MK inhibit inactive, NADH enzymes inactive and A340 absorber inactive.
`COC(=O)C1=CN(CCCN2CCCC2=O)C=C(C(=O)OC)C1c1cccs1` gave Autofluor 339 4.8, PMK inhibit inactive, MK inhibit inactive, NADH enzymes inactive and A340 absorber inactive.
`O=C1CCCC2=C1C(c1ccco1)Nc1ccc3ccccc3c12` (configuration not stated) gave Autofluor 339 2.2, PMK inhibit inactive, MK inhibit inactive, NADH enzymes inactive and A340 absorber inactive.
For Cc1ccc(S(=O)(=O)Nc2cc(C(=O)NCCN3CCCC3)ccc2N2CCCCC2)cc1 the results were Autofluor 339 inactive, PMK inhibit inactive, MK inhibit inactive, DPM-DC inhibit inactive, NADH enzymes inactive and A340 absorber inactive.
`NC(=O)C1CCN(c2nc(-c3ccccc3)nc3c2oc2ccccc23)CC1` gave Autofluor 339 2.1, PMK inhibit inactive, MK inhibit inactive, DPM-DC inhibit inactive, NADH enzymes inactive and A340 absorber inactive.
Screening O=c1[nH]c(Nc2ccccc2)cc2ccccc12 returned Autofluor 339 3.38, PMK inhibit inactive, MK inhibit inactive, NADH enzymes inactive and A340 absorber inactive.
COc1ccccc1-c1nn2c(C(F)(F)F)nnc2s1 was read as Autofluor 339 3, PMK inhibit inactive, MK inhibit inactive, DPM-DC inhibit inactive, NADH enzymes inactive and A340 absorber inactive.
For CN1C(=O)c2ccccc2N(C)C1c1cccs1 (configuration not stated) the results were Autofluor 339 3.9, PMK inhibit inactive, MK inhibit inactive, NADH enzymes inactive and A340 absorber inactive.
Screening O=C(Cn1cc(C(F)(F)F)ccc1=O)N1CCN(S(=O)(=O)c2ccccc2)CC1 returned Autofluor 339 inactive, PMK inhibit 27, MK inhibit inactive, DPM-DC inhibit inactive, NADH enzymes inactive and A340 absorber inactive.
`O=C(Nc1ccccc1)C1CCN(c2nccs2)CC1` gave Autofluor 339 inactive, PMK inhibit inactive, MK inhibit inactive, DPM-DC inhibit inactive, NADH enzymes inactive and A340 absorber inactive.
CCCN(CCC)CCCNC(=O)c1cc2cc3ccc(OC)cc3nc2o1 was read as Autofluor 339 5.1, PMK inhibit inactive, MK inhibit inactive, NADH enzymes inactive and A340 absorber inactive.
Cc1ccc2oc(=O)cc(CN3CCOCC3)c2c1 was read as Autofluor 339 inactive, PMK inhibit inactive, MK inhibit inactive, DPM-DC inhibit inactive, NADH enzymes inactive and A340 absorber inactive.
Screening O=C(NCC(=O)N(c1cccnc1)C(C(=O)NCc1ccco1)c1ccccc1)c1ccco1 (configuration not stated) returned Autofluor 339 inactive, PMK inhibit inactive, MK inhibit inactive, DPM-DC inhibit inactive, NADH enzymes inactive and A340 absorber inactive.
For COc1cc(C2C(C#N)=C(C)NC3=C2C(=O)CC(C)(C)C3)ccc1OCCO (configuration not stated) the results were Autofluor 339 inactive, PMK inhibit inactive, MK inhibit inactive, DPM-DC inhibit inactive, NADH enzymes inactive and A340 absorber inactive.
`COc1ccccc1-c1nnc2sc(-c3ccc(N(C)C)cc3)nn12` gave Autofluor 339 2.3, PMK inhibit inactive, MK inhibit inactive, DPM-DC inhibit active, NADH enzymes inactive and A340 absorber inactive.
For CCOC(=O)C1=C(N)n2c(s/c(=C\c3cccs3)c2=O)=C(C(=O)OCC)C1c1cccs1 (configuration not stated) the results were Autofluor 339 inactive, PMK inhibit inactive, MK inhibit inactive, DPM-DC inhibit inactive, NADH enzymes inactive and A340 absorber inactive.
For CCOC(=O)c1c(C)oc2c(CN3CCN(C)CC3)c(Br)c(OC)c(O)c12 the results were Autofluor 339 inactive, PMK inhibit inactive, MK inhibit inactive, DPM-DC inhibit inactive, NADH enzymes inactive and A340 absorber inactive.
Clc1ccc(C(c2nnnn2C2CCCC2)N2CCN(Cc3ccncc3)CC2)cc1 (configuration not stated) was read as Autofluor 339 inactive, PMK inhibit 25, MK inhibit inactive, DPM-DC inhibit inactive, NADH enzymes inactive and A340 absorber inactive.
For O=C(NCC1CCCO1)C1CCN(S(=O)(=O)N2CCCC2)CC1 (configuration not stated) the results were Autofluor 339 inactive, PMK inhibit inactive, MK inhibit inactive, DPM-DC inhibit inactive, NADH enzymes inactive and A340 absorber inactive.
Cc1cc2nc3c(c(=O)n2[nH]1)CCCC3 was read as Autofluor 339 inactive, PMK inhibit inactive, MK inhibit inactive, DPM-DC inhibit inactive, NADH enzymes inactive and A340 absorber inactive.
`O=C(NCc1ccccc1)c1ccc(COCC(F)(F)F)o1` gave Autofluor 339 inactive, PMK inhibit inactive, MK inhibit inactive, DPM-DC inhibit inactive, NADH enzymes inactive and A340 absorber inactive.
`COc1ccc(-c2nn3c(-c4ccccn4)nnc3s2)cc1OC` gave Autofluor 339 inactive, PMK inhibit inactive, MK inhibit inactive, DPM-DC inhibit active, NADH enzymes inactive and A340 absorber inactive.
For CCOC(=O)c1ccccc1NC(=O)Cn1cnc2c(oc3ccccc32)c1=O the results were Autofluor 339 inactive, PMK inhibit inactive, MK inhibit inactive, DPM-DC inhibit inactive, NADH enzymes inactive and A340 absorber inactive.
Screening CCC(C)NS(=O)(=O)c1ccc(NC(=O)c2c(-c3ccccc3)noc2C)cc1 (configuration not stated) returned Autofluor 339 inactive, PMK inhibit inactive, MK inhibit inactive, DPM-DC inhibit inactive, NADH enzymes inactive and A340 absorber inactive.
Screening COc1cc(NC(=O)c2cc3c(C)nc4ccccc4c3o2)cc(OC)c1OC returned Autofluor 339 inactive, PMK inhibit inactive, MK inhibit inactive, DPM-DC inhibit inactive, NADH enzymes inactive and A340 absorber inactive.
Cc1ccc(S(=O)(=O)NCCCOC(=O)Nc2ccncc2)cc1 was read as Autofluor 339 inactive, PMK inhibit inactive, DPM-DC inhibit inactive, NADH enzymes inactive and A340 absorber inactive.
`N#Cc1c(NCCCO)nc(NCc2ccccc2)c2c1CCN(Cc1ccccc1)C2` gave Autofluor 339 2.4, PMK inhibit inactive, MK inhibit inactive, DPM-DC inhibit active, NADH enzymes inactive and A340 absorber inactive.
CCn1c(=N)c(C(=O)NCc2cccnc2)cc2c(=O)n3cccc(C)c3nc21 was read as Autofluor 339 3.66, PMK inhibit inactive, MK inhibit inactive, NADH enzymes inactive and A340 absorber inactive.
For O=C(CSc1nc2ccccc2[nH]1)Nc1ccccc1N1CCOCC1 the results were Autofluor 339 inactive, PMK inhibit inactive, MK inhibit inactive, DPM-DC inhibit inactive, NADH enzymes inactive and A340 absorber inactive.
